Dicer inh = inhibitors of human Dicer processing of pre-microRNA | Q9UPY3 | cat-ELCCA pre-miR-21 Dicer processing, chemiluminescence; stronger effect = higher value | z-score at 25 µM | hit rate 6% among 47,000; in the data active = z-score above about 3, passing the limit was not always enough;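 note: plate controls were vehicle for no effect and no enzyme for full effect; higher signal means more uncleaved substrate so more Dicer inhibition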
Starred values were filed as active, the others as inactive. This excerpt belongs to a sample that is enriched for hits.

SMILES	Dicer inh
C/C(=N\OC(=O)Nc1c(-c2c(Cl)cccc2Cl)noc1C)C(C)(C)C	0.53
CCn1c2ccccc2c2nnc(SCC(=O)c3ccccc3)nc21	1.58
Cc1cc(Oc2ncccc2[N+](=O)[O-])c2c(Cl)ccc(C)c2n1	-0.45
COc1ccc(OC)c(CNc2nc3ccccc3n2C)c1	2.54
N#C/C(=C\c1c(F)cccc1Cl)C(=O)Nc1ccc(F)c(Cl)c1	-0.34
O=C(Nc1cc(Cl)ccc1O)C1CC(c2cccc(Br)c2)=NO1 (configuration not stated)	3*
Cc1ccc(N2CC(O)=C(c3nc4ccccc4s3)C2=N)cc1	0.48
Cn1c2ccccc2n2nc(CCC(=O)O)c(=O)nc12	2.09
CC(C)c1ccccc1NC(=S)NCCO	0
COc1ccc(C(=O)c2ccccc2O)c(O)c1	6.31
COc1ccc(CN2CCN(Cc3cc(Br)ccc3OC)CC2)cc1	0.33
O=[N+]([O-])c1ccc(/C=C/C2Oc3ccccc3C3CC(c4cccs4)=NN23)o1 (configuration not stated)	6.54*
CCOc1ccc(/C=C/c2nc(-c3ccc(Cl)cc3)no2)cc1OCC	3.09*
Cc1cc(C)c(NC(=O)CC#N)c(C)c1	1.49
CC(=O)CSc1nnc(Cn2nnc3ccccc32)n1Cc1ccccc1	2.85
COC(=O)Cn1cc(C(=O)c2ccccc2)c2ccccc21	3.61*
COc1ccc(OCc2nc(C#N)c(N3CCN(c4ccccc4)CC3)o2)cc1	3.05*
Cc1ccc(CNc2nc3c(c(=O)[nH]c(=O)n3C)n2CC(O)COC(C)C)cc1 (configuration not stated)	1.98
O=S(=O)(c1ccc(Cl)cc1)N1CCCC1c1cccs1 (configuration not stated)	-0.86
O=C(O)C1CC(=O)N(Cc2ccco2)C1 (configuration not stated)	0.7
CCOc1ccc2c(c1)C(C)CC(C)(C)N2C(=O)NC1CCCCC1 (configuration not stated)	1.58
Cc1ccc(S(=O)(=O)N=S(c2ccc(C(=O)O)cc2)c2ccc(C(=O)O)cc2)cc1	1.25
CCOC(=O)CN(C(=O)COc1nc(-c2ccccc2)cc(C)c1C#N)c1cccc(OC)c1	0.12
O=C(Nc1sc2c(c1C(=O)Nc1ccccc1)CCCCC2)c1ccco1	2.82
FC(F)(F)COc1ccc(-c2nnc(SCc3ccccc3C(F)(F)F)o2)cn1	-2.1
SMILES	Dicer inh
COc1cccc(CN2CCN(Cc3cc(Br)ccc3O)CC2)c1OC	3.76*
COc1ccc(OC)c(S(=O)(=O)N(C(=O)C(C)C)c2ccc3oc(=O)sc3c2)c1	-0.44
COc1ccc(C2CC(=O)NN2)cc1OC1CCCC1 (configuration not stated)	-4.17
Clc1cccc(OCc2nc(-c3ccc(-n4cccc4)cc3)no2)c1	-0.7
CCCOc1ccc(C2c3c(oc4ccc(C)cc4c3=O)C(=O)N2CCCN(C)C)cc1 (configuration not stated)	-0.21
Cc1cc(=O)[nH]c(SCC(=O)C(C)(C)C)n1	0.9
O=C1C2C3C=CC(CO)(O3)C2C(=O)N1c1cccc2ccccc12 (configuration not stated)	-0.35
O=C(O)CSc1ccccc1C(=O)O	-0.26
Nc1c(C(=O)c2ccc(F)c(F)c2)sc2nc3c(c(-c4cccs4)c12)CCCC3	-0.57
COc1nc2c(c(-c3ccc4ccccc4c3)c1C#N)CCc1ccccc1-2	-1.35
CCOC(=O)c1ccc2c(c1)C1C=CCC1C(c1ccccc1)N2 (configuration not stated)	-0.56
CC1=C(C(=O)Nc2cccc(C)n2)C(c2cccnc2)C2=C(CC(C)(C)CC2=O)N1 (configuration not stated)	0.48
COC(=O)c1scc(S(=O)(=O)C(C)C)c1N	-1.4
CCCSc1nc2ccccc2n1CC(=O)O	-2
O=C(Nc1ccc(Cl)cc1Cl)c1cccnc1Sc1cccc(C(F)(F)F)c1	-0.5
Cc1ccc2nc3c(nc2c1C)C(O)=C3O	4.23*
Cc1cc(-n2c(=S)[nH]c3sc(C)c(C)c3c2=O)n(-c2ccccc2)n1	3.17*
O=c1c(Cc2ccc(Cl)cc2)csc2ccccc12	0.19
FC(F)(F)c1cc(N2N=NC3C4CC(C5CCCC54)C32N2CCOCC2)cc(C(F)(F)F)c1 (configuration not stated)	-0.03
CC12CCC(C1)C(C)(C)C2NC(=O)C1CCC1 (configuration not stated)	0.41
COc1ccc(/C(O)=C2\C(=O)C(=O)N(CCCn3ccnc3)C2c2ccccc2F)cc1 (configuration not stated)	0.61
NC(Cc1c[nH]c2ccccc12)C(=O)O (configuration not stated)	2.31
COc1cccc(-c2nnc(SCC(=O)O)o2)c1	-0.57
O=C(c1ccco1)c1cn(CCOc2ccccc2)c2ccccc12	-0.39
Cc1ccc(Nc2n[nH]c(=S)s2)cc1	2.86
SMILES	Dicer inh
O=C(CSc1nc2ccccc2nc1N1CCCC1)N1CCCC1	0
C=CCNc1nc(C2(C)CC3(CC(COCC(C)C)OC3=O)C(=O)O2)cs1 (configuration not stated)	3.12*
COc1cccc(C2C3=C(Nc4c2c(=O)[nH]c(=O)n4C)c2ccccc2C3=O)c1 (configuration not stated)	-1.33
NC1=Nc2cccc3cccc(c23)N1	25.8*
Nc1nc(SCC(=O)NCCO)nc2sc3c(c12)CCCC3	1.32
C=CCn1c(SCC(=O)Nc2c(C#N)cnn2-c2ccccc2)nnc1-c1ccncc1	0.2
CN1CCc2c(sc3c2C(=O)NC(c2ccc(-c4ccccc4Cl)o2)N3)C1 (configuration not stated)	-0.25
N#Cc1nc(COc2ccccc2Cl)oc1N1CCCC1	-0.13
S=C(NCCn1ccnc1)Nc1ccc(Cl)cc1	0.86
CC1=CC(C)(C)N(C(=O)Nc2ccc(C)cc2)c2ccc(C)cc21	-0.67
Cc1cc2nc(Nc3ncc4c(n3)CC(c3cccs3)CC4=O)nc(C)c2cc1C (configuration not stated)	0.67
O=S(=O)(/C=C/c1ccccc1)c1ccc(F)c(Cl)c1	-0.86
CS/C(=N\S(=O)(=O)c1ccccc1)NNC(=O)c1c(-c2c(Cl)cccc2Cl)noc1C	-0.54
N/C(=N\O)C1(c2ccc(Cl)cc2Cl)CC1	1.06
Cc1cc(NC(=S)NCCO)ccc1F	-0.76
Cc1nnsc1C(=O)NN(C)c1cnc2ccccc2n1	-0.57
C/C(Nc1ccc(F)cc1)=C1/CCOC1=O	3.17*
Cc1ccc(NC(c2ccccn2)c2ccc3cccnc3c2O)c(C)c1 (configuration not stated)	-1.18
O=C(Nc1ccc(N2CCOCC2)cc1)c1cncc(Br)c1	-1.86
COc1ccccc1Nc1nc2nonc2nc1Nc1cccc(Br)c1	1.64
Cc1cc(C)c(C)c(S(=O)(=O)Nc2ccc3oc(=O)sc3c2)c1C	4.27*
CSC1=N/C(=C/c2ccco2)C(=O)N1	-0.55
COc1cc2c(cc1OC)/C(=C/c1cc(OC)c(OC)c(OC)c1)C(=O)N2	1.67
COc1ccc(OC)c(Nc2nc3nonc3nc2Nc2ccc(F)cc2)c1	4.07*
